Test results: the supplement of paper PMC10338343
± gives the standard deviation.

tested on: MILI (PIWIL2) piRISC loaded with piRNA #1 (26 nt); assay: pre-steady-state target cleavage rate (min^-1); guide: piRNA #1 5'p-UGAGGUAGUAGGUUGUAUAGUAUCCA; MIWI and MILI are mouse PIWI proteins and EfPiwi is from a freshwater sponge; tags in brackets are library labels; higher = faster piRNA-guided slicing of the target; settings: auxiliary factor: 500 nM mouse GTSF1
Method in brief: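 For Cleave-'n-Seq, a transcribed, DNA-blocked target RNA library […] met 1 nM active affinity-purified piRISC with one synthetic guide at 33 °C for 0–8 or 0–960 min in HEPES–potassium acetate buffer, with or without 500 nM GTSF1 partner protein. Uncleaved targets were sequenced and normalised to depth and weakly complementary targets, with three trials pooled and k3 capped at 0.0001 min^-1. A burst-and-steady-state fit supplied the pre-steady-state cleavage rate.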
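Also: 1 nM active piRISC with 0.1 nM target library at 33 °C single turnover.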

Row | Sequence | pre-steady-state target cleavage rate
1 | GGAGACCUAUGAUAUGAACCUACUACGUGA | < 0.0001
2 | GGAGACCUAUGUAUAGAACCUACUACCUCA | 0.0559 ± 0.0092
3 | GGAGACCUAUGUAUACAACCUACUACCAGA | 0.055 ± 0.009
4 | GGAGACCUAUGAUAACAACCUACUACUUCA | 0.00299 ± 0.0028
5 | GGAGACCUAUGAUAUGUACCUACUACCGCA | < 0.0001
6 | GGAGACGAUACUAAACAACCUACAACCUCA | 0.116 ± 0.013
7 | GGAGACCUUACUAUACAACCUACAACCUGA | 0.0284 ± 0.0093
8 | GGAGACCUAUGUAUACAACCUACUUCGUCA | 0.0106 ± 0.0032
9 | GGAGACCUUACAAUACAACCUACUACCUCA | 0.146 ± 0.019
10 | GGAGACCUAACUUUACAACCUACUACCACA | 0.109 ± 0.024
11 | GGAGACCUAUGAAUACAUCCUACUACCUCA | 0.012 ± 0.0031
12 | GGAGACCUUACUAUACAUGCUACUACCUCA | 0.111 ± 0.0086
13 | GGAGACCUUACUAUUCAACCUACUACCACA | 0.161 ± 0.016
14 | GGAGACCUAUCUAUAGAACCUACUUCCUCA | 0.00536 ± 0.0024
15 | GGAGACCUAUGAUUACGACCUACUACCUCA | 0.00341 ± 0.003
16 | GGAGACCUAUGUAUAGAAGCUACUACCUCA | 0.0984 ± 0.013
17 | GGAGAGGAAACUAUAGAACCUACUACCUCA | 0.178 ± 0.018
18 | GGAGACCUAUCUAUAGAUCCUACUACCUCA | 0.144 ± 0.017
19 | GGAGACCUAACUAUACAACCUACUACUCA | 0.141 ± 0.033
20 | GGAGACCUAUGUAUACAACCUACAUACCUCA | 0.043 ± 0.0061

Row | Sequence | pre-steady-state target cleavage rate
21 | GGAGACCUUACAAUACAACCUACUAGCUCA | 0.103 ± 0.013
22 | GGAGACCUAUGUAUAGAACCUACUACCACA | 0.0238 ± 0.0059
23 | GGAGACCUAUGUGUACAACCUACUACCUCA | 0.0178 ± 0.0035
24 | GGAGACCUAUGAUAUGUUGGUAUACCUCA | < 0.0001
25 | GGAGACCAUACUAUACAACCUAGUACCACA | 0.00768 ± 0.0041
26 | GGAGUGGAUACUAUACAACCAUACUACCUCA | 0.00751 ± 0.003
27 | GGAGACCAUACUUAUCAACCUACUACCUCA | 0.102 ± 0.02
28 | GGAGACCUAACUAUACAACCUACUACGCUCA | 0.212 ± 0.042
29 | GGAGACCUAUGAAUACAACCUAAUACCUCA | 0.00363 ± 0.0026
30 | GGAGACCUAUGAUAUCAACCUACGUACCUCA | 0.00296 ± 0.0024
31 | GGAGACCUAUCUAUACAACCUACAAGCUCA | 0.0435 ± 0.012
32 | GGAGACCUAUCUAUUCAACCUACUUCCUCA | 0.0412 ± 0.0086
33 | GGAGACCUAACUAAACUACCUACUACCUCA | 0.0594 ± 0.017
34 | GGAGACCUAUGAUUAUCAACCUACUACCUCA | 0.00367 ± 0.0025
35 | GGAGACCUUACUAUACAACCUACUACCACA | 0.18 ± 0.018
36 | GGAGACCUUACUAUACAUCCUACUUCCUCA | 0.183 ± 0.031
37 | GGAGACCUAUGAAUACAACCUACUGACCUCA | 0.00755 ± 0.0029
38 | GGAGACCUAACUAUACAACCUACUUCCACA | 0.0458 ± 0.022
39 | GGAGACCUAUGAUAUGUUCCUACUAGCUCA | < 0.0001
40 | GGAGACCUUACUUAUCAACCUACUACCUCA | 0.0518 ± 0.014
